# PubChem BioAssay AID1159580 (chemical genetic matrix, 2015)
# The campaign covered roughly 5,500 compounds. About 2,000 (36%) were called active. About 18% were inconclusive and are not listed. The list shows a part of the results. Values without a mark were called inactive. Cut-off read from the data, not from the text of the source: active = normalized growth mostly below about 0.91 (no sharp cut-off); inconclusive = no clear call, values can overlap the other calls; inactive = mostly above about 0.92.
# Test: chemical genetic growth profiling, strain panel (AID 1159580);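 note: tested at 20 µM; growth read once vehicle control cultures reached saturation at 30 °C; 1 = growth at the plate median or of vehicle wells; lower values mean less growth of the strain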
# Details: growth OD
smiles,measurement,setting,value
COC(=O)COc1cc(Cl)c(Cl)cc1Cl,normalized growth,"S. cerevisiae deletion strains, locus YJR075W, strain HOC1, active compounds read low",0.952
same,normalized growth,"S. cerevisiae deletion strains, locus YKL009W, strain mrt4, active compounds read low",0.995
same,normalized growth,"S. cerevisiae deletion strains, locus YKL068W, active compounds read low",0.955
same,normalized growth,"S. cerevisiae deletion strains, locus YKL085W, strain MDH1 (second series), active compounds read low",0.949
same,normalized growth,"S. cerevisiae deletion strains, locus YKL085W, strain MDH1, active compounds read low",0.949
same,normalized growth,"S. cerevisiae deletion strains, locus YKL160W, strain elf1, active compounds read low",1
same,normalized growth,"S. cerevisiae deletion strains, locus YKL190W, strain CNB1, active compounds read low",0.971
same,normalized growth,"S. cerevisiae deletion strains, locus YKR001C, strain vps1, active compounds read low",0.916
same,normalized growth,"S. cerevisiae deletion strains, locus YKR026C, strain gcn3, active compounds read low",0.992
same,normalized growth,"S. cerevisiae deletion strains, locus YKR091W, strain srl3, active compounds read low",0.993
same,normalized growth,"S. cerevisiae deletion strains, locus YLL001W, strain dnm1, active compounds read low",0.99
same,normalized growth,"S. cerevisiae deletion strains, locus YLL026W, active compounds read low",0.993
same,normalized growth,"S. cerevisiae deletion strains, locus YLL041C, strain sdh2, active compounds read low",1
same,normalized growth,"S. cerevisiae deletion strains, locus YLR027C, strain aat2, active compounds read low",0.991
same,normalized growth,"S. cerevisiae deletion strains, locus YLR039C, strain RIC1, active compounds read low",0.613 (active)
same,normalized growth,"S. cerevisiae deletion strains, locus YLR058C, strain SHM2, active compounds read low",0.979
same,normalized growth,"S. cerevisiae deletion strains, locus YLR102C, strain apc9, active compounds read low",0.957
same,normalized growth,"S. cerevisiae deletion strains, locus YLR113W, strain HOG1, active compounds read low",0.879
same,normalized growth,"S. cerevisiae deletion strains, locus YLR221C, strain rsa3, active compounds read low",0.987
same,normalized growth,"S. cerevisiae deletion strains, locus YLR258W, strain gsy2, active compounds read low",0.994
same,normalized growth,"S. cerevisiae deletion strains, locus YLR262C, strain YPT6 (second series), active compounds read low",0.863
same,normalized growth,"S. cerevisiae deletion strains, locus YLR262C, strain YPT6, active compounds read low",0.662
same,normalized growth,"S. cerevisiae deletion strains, locus YLR268W, strain sec22, active compounds read low",0.955
same,normalized growth,"S. cerevisiae deletion strains, locus YLR320W, strain mms22, active compounds read low",1.01
same,normalized growth,"S. cerevisiae deletion strains, locus YLR330W, strain CHS5, active compounds read low",0.975
same,normalized growth,"S. cerevisiae deletion strains, locus YLR342W, strain FKS1 (second series), active compounds read low",1.04
same,normalized growth,"S. cerevisiae deletion strains, locus YLR342W, strain FKS1, active compounds read low",0.997
same,normalized growth,"S. cerevisiae deletion strains, locus YLR357W, strain rsc2, active compounds read low",0.895
same,normalized growth,"S. cerevisiae deletion strains, locus YLR370C, strain arc18, active compounds read low",1
same,normalized growth,"S. cerevisiae deletion strains, locus YLR371W, strain rom2, active compounds read low",0.986
same,normalized growth,"S. cerevisiae deletion strains, locus YLR384C, strain iki3, active compounds read low",1.01
same,normalized growth,"S. cerevisiae deletion strains, locus YLR418C, strain cdc73, active compounds read low",0.859
same,normalized growth,"S. cerevisiae deletion strains, locus YML016C, strain PPZ1, active compounds read low",0.966
same,normalized growth,"S. cerevisiae deletion strains, locus YML032C, strain rad52, active compounds read low",0.988
same,normalized growth,"S. cerevisiae deletion strains, locus YML120C, strain ndi1, active compounds read low",0.995
same,normalized growth,"S. cerevisiae deletion strains, locus YML124C, strain tub3, active compounds read low",0.96
same,normalized growth,"S. cerevisiae deletion strains, locus YMR058W, strain fet3, active compounds read low",1
same,normalized growth,"S. cerevisiae deletion strains, locus YMR078C, strain ctf18, active compounds read low",0.97
same,normalized growth,"S. cerevisiae deletion strains, locus YMR125W, strain sto1, active compounds read low",1
same,normalized growth,"S. cerevisiae deletion strains, locus YMR129W, active compounds read low",0.978
same,normalized growth,"S. cerevisiae deletion strains, locus YMR205C, strain PFK2, active compounds read low",1.02
same,normalized growth,"S. cerevisiae deletion strains, locus YMR223W, strain ubp8, active compounds read low",0.978
same,normalized growth,"S. cerevisiae deletion strains, locus YMR231W, strain pep5, active compounds read low",0.989
same,normalized growth,"S. cerevisiae deletion strains, locus YMR263W, strain SAP30, active compounds read low",0.985
same,normalized growth,"S. cerevisiae deletion strains, locus YMR307W, strain GAS1, active compounds read low",1.06
same,normalized growth,"S. cerevisiae deletion strains, locus YNL067W, strain RPL9B, active compounds read low",0.967
same,normalized growth,"S. cerevisiae deletion strains, locus YNL071W, strain lat1, active compounds read low",0.996
same,normalized growth,"S. cerevisiae deletion strains, locus YNL128W, strain TEP1, active compounds read low",0.978
same,normalized growth,"S. cerevisiae deletion strains, locus YNL153C, strain GIM3, active compounds read low",0.989
same,normalized growth,"S. cerevisiae deletion strains, locus YNL183C, strain NPR1, active compounds read low",0.809 (active)
same,normalized growth,"S. cerevisiae deletion strains, locus YNL209W, strain ssb2, active compounds read low",1.01
same,normalized growth,"S. cerevisiae deletion strains, locus YNL233W, strain BNI4, active compounds read low",0.982
same,normalized growth,"S. cerevisiae deletion strains, locus YNL248C, strain rpa49, active compounds read low",1
same,normalized growth,"S. cerevisiae deletion strains, locus YNL250W, strain rad50, active compounds read low",0.957
same,normalized growth,"S. cerevisiae deletion strains, locus YNL271C, strain bni1, active compounds read low",0.956
same,normalized growth,"S. cerevisiae deletion strains, locus YNL298W, strain CLA4, active compounds read low",0.994
same,normalized growth,"S. cerevisiae deletion strains, locus YNL307C, strain MCK1, active compounds read low",0.855 (active)
same,normalized growth,"S. cerevisiae deletion strains, locus YNL322C, strain KRE1 (second series), active compounds read low",0.996
same,normalized growth,"S. cerevisiae deletion strains, locus YNL322C, strain KRE1, active compounds read low",0.977
same,normalized growth,"S. cerevisiae deletion strains, locus YNR049C, strain mso1, active compounds read low",0.991
same,normalized growth,"S. cerevisiae deletion strains, locus YNR052C, strain pop2, active compounds read low",0.993
same,normalized growth,"S. cerevisiae deletion strains, locus YOL006C, strain TOP1, active compounds read low",0.895
same,normalized growth,"S. cerevisiae deletion strains, locus YOL012C, strain htz1",0.897
same,normalized growth,"S. cerevisiae deletion strains, locus YOL147C, strain pex11, active compounds read low",0.964
same,normalized growth,"S. cerevisiae deletion strains, locus YOR001W, strain rrp6, active compounds read low",1.01
same,normalized growth,"S. cerevisiae deletion strains, locus YOR061W, strain CKA2, active compounds read low",0.974
same,normalized growth,"S. cerevisiae deletion strains, locus YOR069W, strain VPS5, active compounds read low",0.979
same,normalized growth,"S. cerevisiae deletion strains, locus YOR070C, strain gyp1, active compounds read low",0.985
same,normalized growth,"S. cerevisiae deletion strains, locus YOR080W, strain dia2, active compounds read low",1
same,normalized growth,"S. cerevisiae deletion strains, locus YOR083W, strain WHI5, active compounds read low",1
same,normalized growth,"S. cerevisiae deletion strains, locus YOR106W, strain vam3, active compounds read low",1.02
same,normalized growth,"S. cerevisiae deletion strains, locus YOR136W, strain idh2, active compounds read low",0.99
same,normalized growth,"S. cerevisiae deletion strains, locus YOR144C, strain elg1, active compounds read low",0.975
same,normalized growth,"S. cerevisiae deletion strains, locus YOR184W, strain ser1, active compounds read low",0.904
same,normalized growth,"S. cerevisiae deletion strains, locus YOR231W, strain MKK1, active compounds read low",0.86
same,normalized growth,"S. cerevisiae deletion strains, locus YOR265W, strain rbl2, active compounds read low",0.98
same,normalized growth,"S. cerevisiae deletion strains, locus YOR270C, strain vph1, active compounds read low",1.1
same,normalized growth,"S. cerevisiae deletion strains, locus YOR290C, strain snf2, active compounds read low",1.01
same,normalized growth,"S. cerevisiae deletion strains, locus YOR316C, strain cot1, active compounds read low",0.964
same,normalized growth,"S. cerevisiae deletion strains, locus YPL051W, strain arl3, active compounds read low",0.992
same,normalized growth,"S. cerevisiae deletion strains, locus YPL055C, strain LGE1, active compounds read low",0.953
same,normalized growth,"S. cerevisiae deletion strains, locus YPL078C, strain atp4, active compounds read low",1.02
same,normalized growth,"S. cerevisiae deletion strains, locus YPL106C, strain sse1, active compounds read low",0.957
same,normalized growth,"S. cerevisiae deletion strains, locus YPL240C, strain hsp82, active compounds read low",0.997
same,normalized growth,"S. cerevisiae deletion strains, locus YPL241C, strain CIN2, active compounds read low",0.972
same,normalized growth,"S. cerevisiae deletion strains, locus YPL256C, strain CLN2, active compounds read low",0.786 (active)
same,normalized growth,"S. cerevisiae deletion strains, locus YPR119W, strain clb2, active compounds read low",0.955
same,normalized growth,"S. cerevisiae deletion strains, locus YPR141C, strain kar3, active compounds read low",0.948
same,normalized growth,"S. cerevisiae deletion strains, locus YPR163C, strain tif3, active compounds read low",0.992
same,normalized growth,"S. cerevisiae deletion strains, locus YPR167C, strain met16, active compounds read low",0.976
same,normalized growth,"S. cerevisiae deletion strains, strain wtn01, active compounds read low",0.962
same,normalized growth,"S. cerevisiae strains, strain wild type, active compounds read low",0.969
